Inhibition data for 40 molecules are collected here from PubChem BioAssay.

Molecules are shown by their SMILES. A number with no mark means an inactive call. No rule for the calls is given here.

For this test, the target named is Lethal factor (Bacillus anthracis) (UniProt P15917). Briefly: Lethal factor protease inhibitors, Bacillus anthracis, multiplex microsphere cleavage assay, validation set (AID 588461). Conditions: flow cytometry, at 10 µM, hits give high values.
For `Cc1ccc(S(=O)(=O)N[C@@H](C)C(=O)N2CCC(C(=O)N3CCC[C@H]3C(=O)O)CC2)cc1`, the inhibition was -1.7%. The value for `O=P(O)(O)CP(=O)(O)O` was -3.7%. The value for `NC(=O)c1ncn([C@@H]2O[C@H](CO)[C@@H](O)[C@H]2O)c1O` was -13.3%; that for `O=C(NCCc1ccccc1)C1CCN(C2CCN(Cc3ccco3)CC2)CC1` was -9.8%; that for `COc1ccc(N2C(=O)C3C(C2=O)C(C(=O)c2ccccc2)N2CCCC32)cc1` (stereo not given) was -3.5%. Consider `CC(C)(Sc1cc(C(C)(C)C)c(O)c(C(C)(C)C)c1)Sc1cc(C(C)(C)C)c(O)c(C(C)(C)C)c1`, for which the inhibition was -7.4%.

In the case of `CC(=O)CCc1c(C)c2cccc(C)c2[nH]c1=O`, the inhibition was -3.4%.

On to `CCOc1ccc2ccccc2c1CNc1nnnn1C`, for which the inhibition was -1.5%.

Consider `CC(=O)OCC#CCSc1nc2ccccc2n1C`, for which the inhibition was -1.5%. As for `CCCCC[C@H](O)/C=C/[C@@H]1[C@@H](C/C=C\CCCC(=O)OC)[C@@H](O)C[C@H]1O`, the inhibition was -1.1%. On to `COc1ccc(N2C(=O)[C@@H]3[C@H](C2=O)[C@H]2c4ccccc4C=CN2[C@@H]3C(C)=O)cc1`, for which the inhibition is -16.8%. The value for `Cc1cccc(C(=O)c2cccc(C)c2)c1` was -11.4%; that for `CCCN1C[C@H](CSC)C[C@@H]2c3cccc4[nH]cc(c34)C[C@H]21` was -33.7%.

As to `CC1(C)CC(CNCCC(c2ccc(F)cc2)c2ccco2)CCO1` (stereo not given), the inhibition is 3.4%. As to `COc1cc2c(cc1OC)-c1cc(NC3CCCCCC3)nc(=O)n1CC2`, the inhibition is -7.4%. As to `COC(=O)c1ccc(C(=O)OC)c(NC(=O)C(C)C)c1`, the inhibition is -1.4%. The value for `O=C(c1ccco1)N1CCCN(Cc2nc(-c3ccc4c(c3)OCO4)no2)CC1` was 3.6%; that for `COc1cc(/C=C/C(=O)N2CCCC2)cc(OC)c1OC` was 4.4%. `Oc1ccc(Oc2ncc(Cl)cc2Cl)cc1`: the inhibition was -2.9%. The value for `Cc1ncc(C(=O)O)c(C(=O)O)c1N` was 2.4%. For `COc1cc(-c2nnc(-c3cccs3)o2)cc(OC)c1OC`, the inhibition is 4.3%. As for `COc1ccc2c(c1)[N+](C)(C)C(C)(C)C=C2C`, the inhibition was 1.6%. The value for `Cc1ccc(/C(=C\CN2CCCC2)c2ccccn2)cc1` was 11.9%.

As to `CNCCC=C1c2ccccc2CCc2ccccc21`, the inhibition is -5.8%. The value for `O=C1C=CC(=O)C(C2=C3C(=O)N(CCc4ccccc4)CC(=O)N3CCC2)=C1` was -4.9%. The value for `Cc1ccc2c(c1)C1CN(C)CCC1N2S(=O)(=O)c1ccc(Oc2ccc([N+](=O)[O-])cc2)cc1` (stereo not given) was 8.4%; that for `O=C(CN1C(=O)/C(=C/c2cccc(Br)c2)SC1=S)Nc1cccnc1` was 4.2%. The value for `CCC(=O)c1ccc(OCc2ccc(C(=O)OC)cc2)cc1` was -3.4%. With `CN1CCCN=C1COC(=O)C(O)(c1ccccc1)C1CCCCC1` (stereo not given), the inhibition is -4.7%.

With `CC1(C)CC(=O)C(C2(O)C(=O)Nc3ccccc32)CO1` (stereo not given), the inhibition is -6%. Take `COc1ccc2[nH]c(=O)c3c(c2c1)OC(C)(C)C=C3`: the inhibition is -4.6%. Regarding `Cc1ccc(Nc2ncccc2C(=O)O)cc1C`, the inhibition is -6.3%.

With `Cc1oc2c(C)c3oc(=O)c4c(c3cc2c1C)CCCC4`, the inhibition was 1.3%. As to `CC(C)CN1CCN(Cc2cccn2-c2ccccn2)CC1CCO` (stereo not given), the inhibition is 3.6%. With `CC1=CC(C)(C)N2C(=O)C3(NCCc4c3[nH]c3ccccc43)c3cc(C)cc1c32` (stereo not given), the inhibition was 0.2%. With `CS(=O)c1ccccc1O` (stereo not given), the inhibition was -9.2%. The value for `CC(C)CCOCC(=O)Nc1cccc(C(=O)O)c1` was -0.3%.

Consider `Cc1ccsc1/C=C/C1=NCCCN1C`, for which the inhibition is -3.7%. The value for `Cc1oncc1C(=O)Nc1ccc(C(F)(F)F)cc1` was 2.2%.

`CCOC(=O)C1C(=O)CC(C)(O)C(C(=O)OCC)C1/C=C/c1ccccc1` (stereo not given): the inhibition was -1.4%.

In general, inhibition refers to the drop in the measured response relative to a control, in per cent.
